Results: the supplement of paper PMC6555819

Legend:
Test in all cases: PBM binding z-score (relative to random genomic background probes); higher = stronger binding; sequences stand for … in GC…GCGATTGACAGCGTAGAATGAAGG
[1] = test system: FXR:RXRa (NR concentration 270 nM, RXRa partner concentration 90 nM)
Procedure, shortened: (§1)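 Ligand-free nuclear receptor dimers were applied to custom Agilent 4×180K protein-binding microarrays whose double-stranded probes carried direct-repeat seeds, single-nucleotide variants, half-site ablations and random human genomic background sequences in 34-nt variable regions. Incubation lasted 1 h. Binding z-scores were computed against the random background probes from regression-normalized fluorescence.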

[2] = test system: LXRa:RXRa (NR concentration 270 nM, RXRa partner concentration 90 nM)
Procedure, shortened: as §1

[3] = test system: LXRa homodimer (NR concentration 270 nM)
Procedure, shortened: as §1

[4] = test system: LXRb:RXRa (NR concentration 270 nM, RXRa partner concentration 90 nM)
Procedure, shortened: as §1

[5] = test system: LXRb homodimer (NR concentration 270 nM)
Procedure, shortened: as §1

[6] = test system: PPARa:RXRa (NR concentration 270 nM, RXRa partner concentration 90 nM)
Procedure, shortened: as §1

[7] = test system: PPARg:RXRa (NR concentration 180 nM, RXRa partner concentration 90 nM)
Procedure, shortened: as §1

[8] = test system: PPARg:RXRa 270nM:90nM, anti-RXR (NR concentration 270 nM, RXRa partner concentration 90 nM)
Procedure, shortened: as §1

[9] = test system: PPARg:RXRa 30nM:10nM, anti-RXR (NR concentration 30 nM, RXRa partner concentration 10 nM)
Procedure, shortened: as §1

[10] = test system: PPARg:RXRa 90nM:30nM, anti-RXR (NR concentration 90 nM, RXRa partner concentration 30 nM)
Procedure, shortened: as §1

| Sequence | PBM binding z-score [1] | PBM binding z-score [2] | PBM binding z-score [3] | PBM binding z-score [4] | PBM binding z-score [5] | PBM binding z-score [6] | PBM binding z-score [7] | PBM binding z-score [8] | PBM binding z-score [9] | PBM binding z-score [10] |
| --- | --- | --- | --- | --- | --- | --- | --- | --- | --- | --- |
| TCATAGAGGTAAACAGGTGAAAGTCCGTAAGTTA | 0.648 | 0.794 | -0.178 | 0.62 | -0.997 | 2.14 | 1.65 | 2.55 | 2.8 | 2.68 |
| CAAACTAGGCCACCGGAAGGTCAAAGTCCGCATG | 2.96 | 3.08 | 3.39 | 3.15 | 0.364 | 4.46 | 5.26 | 5.14 | 1.86 | 4.33 |
| CGAACGAGGGCATGGGTTGATAGCAAATGCCGAT | 0.548 | 0.397 | -0.228 | 0.329 | -0.69 | 2.01 | 3.1 | 3.6 | 1.43 | 3.25 |
| ATATGTAGGTTACATCCGGGTCGTTCAGGCTATG | 1.06 | 2.86 | 0.557 | 1.67 | 0.653 | 3.5 | 5.18 | 4.47 | 1.66 | 3.49 |
| AGCACGAGGGCAATGAGTTGATAGCACGGGTGGC | 0.125 | 0.129 | -0.673 | -0.297 | -0.733 | 0.58 | 0.928 | -0.00435 | -0.788 | -0.265 |
| CGAACGAGGGCATGAGTTGATCGCAAATGCCGAT | 0.394 | 0.374 | -0.273 | 0.109 | -0.729 | 1.45 | 1.22 | 1.32 | 0.129 | 0.937 |
| CTCGAAAGGTCGGTTGCGGTGAGTATACGGATAA | 2.08 | 1.5 | 0.16 | 1.38 | 0.241 | 2.17 | 0.168 | 0.893 | 0.195 | 0.654 |
| GGAACGAGGGCAAGTCGATAGCAGAGTTTGATGG | 0.383 | 0.00226 | -0.566 | -0.0585 | -0.781 | 1.48 | 0.928 | 0.703 | -0.275 | 0.116 |
| TCTCGTAGATCAAGCAGGTTAAGAAAGCCTGAGT | -0.462 | -0.196 | -0.257 | -0.0905 | -1.19 | 0.4 | -0.54 | 0.861 | 2.47 | 1.83 |
| AGAATGAGGTTACCAAAGATCAGCGAAACGCTTG | 1.92 | 6.09 | -0.342 | 3.38 | -0.405 | 3.24 | 2.63 | 2.59 | 0.865 | 1.64 |
| CCTAGCAGGCCAATCTGGGTCACTTAAGGCTTGA | 0.716 | 1.48 | -0.236 | 0.733 | -0.723 | 2.96 | 1.68 | 2.03 | -0.218 | 1.33 |
| AGAATGAGGTGATTAAGATCAGGGAATTGCGGTC | -0.0476 | -0.338 | -0.29 | -0.384 | -0.427 | 0.785 | 0.618 | 0.415 | -0.0538 | 0.0296 |
| CGAACGAGGGCATGAGTGGATAGCAAATGCCGAT | 0.364 | 0.334 | -0.533 | 0.059 | -0.983 | 1.22 | 1.27 | 0.947 | 0.0449 | 0.449 |
| GGAACGAGGGCAAGTTGATAGCAGAGTTTGATGG | 1.07 | 0.522 | -0.269 | 0.278 | -0.586 | 1.74 | 1.19 | 1.03 | -0.0238 | 0.39 |
| GCTGCTAGGTCCACTGATGGTCAGCTAAAGCTCG | -0.489 | -0.3 | -0.698 | -0.586 | -0.746 | -0.509 | -0.592 | -0.813 | -0.963 | -0.946 |
| ATCTCTAGGTATCAAGTTCAGTGAAAGAGAGGAC | 0.749 | 0.772 | 0.719 | 0.674 | 1.24 | 0.806 | 0.577 | 1.44 | 0.214 | 1.15 |
| ATCGAAAGGTCGAAGTTGAGTATACCCACCCGAA | 4.36 | 3.82 | 0.667 | 3.19 | 1.03 | 4.79 | 3.29 | 3.96 | 1.49 | 3.12 |
